Inconclusive results are not listed. Unmarked numbers belong to inactive results. The call rests on the fitted dose curve; in most records, active means well fitted cell-killing curve with a large enough effect; inconclusive means small, poorly fitted or top-dose-only effect, or effect the other way; inactive means flat fitted curve, though single readings scatter. *1 amine or outer side, *2 acyl side, *3 side chain or, on linkers, in order; H or OH if unused. Where a SMILES comes first, the peptide text is derived from it. Bridges are numbered along the chain shown (N, C = ends). [ ]: non-standard residue; d: D form. The star is where a group is joined. pTerphenylCO(4''-OnC5H11) = CCCCCOc1ccc(-c2ccc(-c3ccc(C(=O)*)cc3)cc2)cc1; Orn(4R-OH,5R-OH) = O=C([C@H](C[C@@H](O)[C@@H](O)N[*:3])N[*:1])[*:2]; hTyr(3S-OH,4S-OH) = N[C@H](C(=O)O)[C@H](O)[C@@H](O)c1ccc(O)cc1; Pro(3S-OH,4S-Me) = C[C@H]1CN[C@H](C(=O)O)[C@H]1O; Hyp = O=C(O)[C@@H]1C[C@@H](O)CN1
test system: OV90; test: Primary qHTS to identify gynecologic anti-cancer compounds using libraries of approved drugs and bioactive compounds (AID 1345084); conditions: Gynecologic cancer cell panel viability, ATPlite luminescence, 48 h; series mostly up to 57.5 µM; activity change, negative = cytotoxicity: at the top concentration; further: nearly all actives have a fitted effect of over 55% in size
Procedure, shortened: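 Cells, 1,000 per well, plated 16 h, then exposed 48 h at 37 C to compounds. Viability by ATPlite luminescence after 15 min at room temperature.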
On the % scale 0 is the no-effect control and ±100 the full control effect.

SMILES | activity change, negative = cytotoxicity
CC(OC1OCCN(Cc2n[nH]c(=O)[nH]2)C1c1ccc(F)cc1)c1cc(C(F)(F)F)cc(C(F)(F)F)c1 (stereo unspecified) | -1.76%
Fc1ccc(-c2cncc(CN3CCN(c4cccc5c4OCCO5)CC3)c2)cc1 | 0.6%
C=C(CCC1C(C)(O)CCC2C(C)(C)C(O)CCC12C)C(O)CO (stereo unspecified) | 3.22% [at 38.5 µM]
CCC[C@@]1(CCc2ccccc2)CC(O)=C([C@H](CC)c2cccc(NS(=O)(=O)c3ccc(C(F)(F)F)cn3)c2)C(=O)O1 | -8.05%
COc1ccc([C@H]2Cc3cccc(O)c3C(=O)O2)cc1OC | -0.551%
C/C=C(/C)C(=O)OC1C=C2C3C(C)C(C)C(OC(=O)C(C)C(C)O)CC3(C)CCC2(C)C2(C)CC(OC(C)=O)C3C(C)(C)C(O)C(=O)CC3(C)C12 (stereo unspecified) | 28.2% [at 25.3 µM]
CN1CCN(C2=Nc3ccccc3Nc3ccc(Cl)cc32)CC1 | -1.51%
COc1ccc(NC(=O)c2ccc(-c3ccc(C(=N)N)cc3C)cc2)cc1N1CCN(C)CC1 | 6.36%
O=C(c1ccccn1)N(Cc1cccs1)C1(C(=O)NC2CCCCC2)CCCCC1 | 0.394%
O=c1cc(OCc2ccc(F)cc2)ccn1-c1ccc(OCCN2CCCC2)cc1 | 2.01%
Cc1cccc(N2CCN(C(=O)c3cc(S(=O)(=O)N(C)C)ccc3N3CCCC3)CC2)c1C | 6.84%
N#CC(CCCN1CCN(/N=C/c2cccnc2)CC1)(c1ccccc1)c1ccccc1 | -1.5%
Cc1cccc(C#Cc2cc(F)cc(C#N)c2)n1 | -3.43%
COc1ccncc1C(=O)NC(=O)Nc1ccc(-c2ccccc2)c(C(F)(F)F)c1 | -4.05%
Clc1ccc(Cn2c(Cc3ccccc3)nc3ccccc32)cc1 | 2.53%
Cc1cc2sc(NC(=O)Cc3ccccc3)nc2cc1Cl | 1.41%
O=C(Cc1c(F)cccc1F)Nc1cc(OCc2ccc(Cl)cc2)ccn1 | -0.513%
O=C(c1cc(Cc2n[nH]c(=O)c3ccccc23)ccc1F)N1CCCNCC1 | -0.404%

SMILES | activity change, negative = cytotoxicity
CCC(C)/C=C(C)/C=C/C1=CC2=CC(=O)C3(C)OC(C)(O)C(C(=O)OC)C3C2=CO1 (stereo unspecified) | 12.2% [at 25.3 µM]
CNc1cc2[nH]c(=O)n(-c3ccc(NC(=O)NS(=O)(=O)c4ccc(Cl)s4)cc3)c(=O)c2cc1F | -5.4%
COc1ccc(-n2c(SCCCN3C(=O)c4cccc5cccc(c45)C3=O)nnc2-c2ccncc2)cc1 | 2.44%
C=C1C(=O)OC2/C=C(\CO)CC/C=C(\C=O)C(O)C(OC(=O)C(C)CC)C12 (stereo unspecified) | -5.3% [at 38.5 µM]
O=C(Nc1ccccc1C(=O)Nc1ccc(CCO)cc1)c1ccc([N+](=O)[O-])cc1 | -17.7%
CC1(C)CC[C@]2(C(=O)O)CC[C@]3(C)C(=CCC4[C@@]5(C)C[C@@H](O)[C@H](O)[C@@](C)(CO)C5CC[C@]43C)[C@@H]2[C@@H]1O (stereo partly specified) | -0.237% [at 25.3 µM]
C=C(C(=O)OC[C@H]1O[C@@H](OC(=O)/C=C/c2ccccc2)[C@H](O)[C@@H](O)[C@@H]1O)C(O)CO (stereo partly specified) | 14.5% [at 25.3 µM]
COc1ccccc1OCCNCC(O)CCOc1cccc2[nH]c3ccccc3c12 (stereo unspecified) | -16%
CC(C)/C=C1\NC(=O)C(C(C)C)n2c1nc1ccccc1c2=O (stereo unspecified) | -8.52% [at 38.5 µM]
CCCCCOc1ccc(-c2ccc(-c3ccc(C(=O)N[C@H]4C[C@@H](O)[C@@H](O)NC(=O)[C@@H]5[C@@H](O)[C@@H](C)CN5C(=O)[C@H]([C@@H](C)O)NC(=O)[C@H]([C@H](O)[C@@H](O)c5ccc(O)cc5)NC(=O)[C@@H]5C[C@@H](O)CN5C(=O)[C@H]([C@@H](C)O)NC4=O)cc3)cc2)cc1 ({pTerphenylCO(4''-OnC5H11)}-[Orn(4R-OH,5R-OH)]T[Hyp][hTyr(3S-OH,4S-OH)]T[Pro(3S-OH,4S-Me)]; lactam 1-C) | -2.28% [at 25.3 µM]
COc1ccccc1C(=O)Nc1cc2c(cc1N1CCCC1)n(C)c(=O)n2C | -0.523%
C=C1C(=O)OC2C1CCC1(C)C(O)CCC(=C)C21 (stereo unspecified) | -1.74%
Cc1nc(C#Cc2ccnc(Cl)c2)c(C)n1-c1ccc(OC(F)(F)F)cc1 | 2.06%
COc1cc(CCc2ccc(OCC=C(C)C)cc2)cc(OC)c1OC | -11.5% [at 38.5 µM]
CC(=O)[C@H]1CC[C@H]2[C@@H]3CC=C4C[C@@H](OS(=O)(=O)O)CC[C@]4(C)[C@H]3CC[C@]12C | 9.04%
C=C(C(=O)O)[C@@H]1CC=C(CCC(C)=O)[C@@H](C)CC1 | -13.6%
C=C[C@]1(C)C[C@H](O)[C@H]2C(=C)C(=O)O[C@@H]2[C@H]1C(=C)CO | 14.6%
CC[C@H](C)/C=C(C)/C=C/C1=CC2=C(Cl)C(=O)[C@](C)(O)[C@H](OC(C)=O)[C@H]2CO1 | -13.3% [at 38.5 µM]

Source: PubChem BioAssay (NCATS)
